# Bioassay records as filed in PubChem.
# TDP1 cell CPT – DT40-hTDP1 cell growth loss with CPT; Potency, µM (titrated, usually from 46.2 µM), for the others: at the top dose activity change, negative = growth inhibition, usual class: inhibitors; chicken DT40 Tdp1-/-;hTDP1 cells + 20 nM CPT, ATP luminescence, 48 h; AID 686979; 420,000 tested, 12% active; further: potency means the concentration at half of the fitted maximal effect; nearly all actives have a fitted effect of over 55% in size
#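 Chicken DT40 Tdp1-/- cells stably complemented with human TDP1 were seeded at 400 cells/well in medium containing 20 nM camptothecin, exposed to pin-transferred compounds, and grown at 37 °C for at least 48 hr. Viability was read as ATP luminescence.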
# Giardia killer – kills Giardia lamblia. activity change, % at 7.66 µM, hits read low. Giardia lamblia trophozoite viability. 340,000 tested, 0.15% active. AID 540267; in the data active means activity change below about -80%; inconclusive means between about -30% and that limit;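 further: parasites exposed to compound for two days anaerobically before the ATP read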
#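 Giardia lamblia trophozoites (100 cells/well) were incubated with compounds for 48 h at 37 deg C under anaerobic conditions. Viability was read as ATP content by one-step luminescence after 15-30 min at room temperature.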
# TDP1 inh – blocks human tyrosyl-DNA phosphodiesterase 1 | 350,000 tested, 0.28% active | Potency, µM (top dose mostly 130 µM), without a hit: at the highest dose activity change, negative = inhibition, most hits filed as inhibitors | AID 485290 | recombinant TDP1, AlphaScreen DNA substrate cleavage | Q9NUW8; further: potency means the concentration at half of the fitted maximal effect; nearly all actives have a fitted effect of over 40% in size
# Target sequence (Q9NUW8 whole entry, looked up): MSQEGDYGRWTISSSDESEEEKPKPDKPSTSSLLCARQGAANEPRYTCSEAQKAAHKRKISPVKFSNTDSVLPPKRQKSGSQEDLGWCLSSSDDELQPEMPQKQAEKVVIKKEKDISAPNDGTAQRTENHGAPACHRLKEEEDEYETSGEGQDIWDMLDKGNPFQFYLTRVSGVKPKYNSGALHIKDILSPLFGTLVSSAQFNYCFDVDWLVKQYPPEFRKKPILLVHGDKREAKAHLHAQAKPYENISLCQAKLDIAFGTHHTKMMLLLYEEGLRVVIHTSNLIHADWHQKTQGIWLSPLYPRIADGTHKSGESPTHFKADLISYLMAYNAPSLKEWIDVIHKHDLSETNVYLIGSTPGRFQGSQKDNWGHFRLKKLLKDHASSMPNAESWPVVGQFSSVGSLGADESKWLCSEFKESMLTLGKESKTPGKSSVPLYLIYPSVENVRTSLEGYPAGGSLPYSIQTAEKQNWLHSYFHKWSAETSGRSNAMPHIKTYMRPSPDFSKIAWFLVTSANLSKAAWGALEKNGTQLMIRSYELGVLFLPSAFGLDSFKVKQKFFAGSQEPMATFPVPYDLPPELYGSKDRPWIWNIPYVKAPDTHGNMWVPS
#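 Here, a 5' biotin and 3' phosphotyrosine-FITC DNA oligonucleotide reports Tdp1 activity: intact substrate bridges AlphaScreen beads, while cleavage leaves a 3' phosphate and drops signal. All incubations at room temperature.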
# ELG1 DNA repair – inhibitors of ELG1-dependent DNA repair in HEK293T cells. HEK293T ELG1-luciferase reporter, luminescence, 16 h; DNA damage induced by 5-fluorouridine. Potency, µM (series often up to 46.1 µM), for the others: at the highest dose activity change, negative = inhibition, actives largely listed as inhibitors. 330,000 tested, 2.3% active. AID 504467; further: potency means the concentration at half of the fitted maximal effect; nearly all actives have a fitted effect of over 55% in size
#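 Luminescence from the luciferase reporter, measured 30 min after ONE-Glo reagent at room temperature, was the read-out. Beforehand, 2,000 cells per well were exposed for 16 hr at 37 °C to 5-fluorouridine together with compound or vehicle.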
# DT40 TDP1 no CPT – qHTS for Inhibitors of human tyrosyl-DNA phosphodiesterase 1 (TDP1): qHTS in cells in absence of CPT. DT40 Tdp1-/- hTDP1 cells, no CPT, ATP luminescence, 48 h. Potency, µM (doses to about 46.2 µM), inactives show top-dose activity change, negative = growth inhibition, usual class: inhibitors. 420,000 tested, 15% active; further: potency means the concentration at half of the fitted maximal effect; nearly all actives have a fitted effect of over 55% in size
#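 A cellular qHTS used chicken DT40 cells lacking endogenous Tdp1 but carrying stably transfected human TDP1. Compounds were applied without camptothecin, and cell growth kinetics were judged by ATP-dependent luminescence after ≥48 hr.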
# IL1B secr inh – inhibitors of inflammasome signaling (IL-1 beta secretion). THP-1 LPS/ATP IL-1B secretion, AlphaLISA, 16 h; hits give low values. activity change, % at 57.5 µM. 360,000 tested, 4.7% active. AID 743279; in the data active means activity change below about -50%; inconclusive means mostly about -30% to -49%
#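 Secreted IL-1B measured by AlphaLISA bead assay after 16 h compound exposure of THP-1 cells; compounds (final up to 57.5 uM) added 1 h before LPS (250 ng/mL) and ATP (1.25 mM) stimulation; lower signal means less secretion.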
# * = called active by the depositor; ? = inconclusive; . = not tested or not shown; [ ] = remark or other dose. This is a sample that favours compounds with a hit; in the whole collection about 19% have one here. Unless noted, the call rests on the fitted dose curve; in most records, active means well fitted curve in the direction sought with a large enough effect; inconclusive means small, poorly fitted or top-dose-only effect, or another doubt; inactive means no such curve, though single readings can be large; an effect the other way counts as inactive or inconclusive. On the % scale 0 is the no-effect control and ±100 the full control effect.
SMILES,TDP1 cell CPT,Giardia killer,TDP1 inh,ELG1 DNA repair,DT40 TDP1 no CPT,IL1B secr inh
CC(C)(C)CC(=O)Nc1ccccc1N1CCN(c2ccc(F)cc2)CC1,?,11,.,-2%,?,-26
O=C(Cn1cc(S(=O)(=O)c2ccccc2)c(=O)c2cc3c(cc21)OCO3)Nc1ccc(Cl)cc1,?,.,6%,.,?,.
Cc1ccc(OC2CCN(C(=O)[C@H]3O[C@@H](n4ccc(=O)[nH]c4=O)[C@H](O)[C@@H]3O)CC2)cc1,-14%,.,.,.,?,10
O=[N+]([O-])c1cc(Cl)cc2c1nc(NCCO)c1ccccc12,18%,-15,4%,?,?,-83*
O=C(c1ccc2c(c1)N(Cc1cccc(Cl)c1)C(=O)c1ccccc1S2)N1CCOCC1,18µM*,.,8%,.,?,.
O=C(NNC(=O)C1CCN(S(=O)(=O)c2ccccc2C(F)(F)F)CC1)c1ccccc1O,?,18,-8%,?,?,8
CCCCCCCCCCCCCC[N+](C)(C)C,0.94µM*,.,6%,.,0.6µM*,.
CC(=O)N1CCCc2cc(S(=O)(=O)NCCC3=CCCCC3)ccc21,10µM*,-2,3%,-3%,11µM*,23
O=C(Nc1cc2c3c(c1)CC(=O)N3CCC2)c1ccccc1Br,7%,-24,0%,?,-3%,1
CCCc1nc(SCC(=O)N2CCC(C)CC2)c2c(=O)n(C)c(=O)n(C)c2n1,16µM*,-11,-2%,?,12µM*,?
O=C1/C(=C/N(C(=O)c2ccco2)c2ccc(Br)cc2)Sc2ccccc21,?,-15,3%,?,15µM*,-14
CCCc1nnc(NC(=O)CCC(=O)N2CCN(Cc3ccc(C)cc3C)CC2)s1,-22%,2,1%,?,8.2µM*,10
O=C(Nc1ccccc1)c1ccc(Cn2cc(C(F)(F)F)ccc2=O)cc1,-10%,11,0%,-11%,-2%,5
CC1CN(C(=O)c2cc3c(=O)n4ccccc4nc3n2C)CC(C)O1 (stereo not given),13%,31,0%,?,-6%,10
CC(C(=O)Nc1ccc(S(=O)(=O)N2CCCC2)cc1)N1CCN(c2ccccc2O)CC1 (stereo not given),?,4,-3%,?,23µM*,-2
CC1CCCN(CCCNC(=O)c2ccc3c(c2)N(Cc2ccc(Cl)cc2)C(=O)c2ccccc2S3(=O)=O)C1 (stereo not given),?,.,3%,.,?,.
CC(=O)Nc1cc(-c2ccc(CO)cc2)cn2c(-c3cccc(C(F)(F)F)c3)cnc12,18µM*,.,.,.,23µM*,-27
Cc1cc(C)c(S(=O)(=O)N2CCN(C(=O)C3COc4ccccc4O3)CC2)c(C)c1 (stereo not given),13µM*,8,-8%,?,9.2µM*,-2
CC(=O)c1c(C)[nH]c(C(=O)Nc2cccc(C#N)c2)c1C,-20%,-7,8%,16%,16µM*,-4
C[C@H](CO)N1C[C@H](C)[C@@H](CN(C)S(=O)(=O)c2ccccc2F)Oc2ncc(C#Cc3cccnc3)cc2C1=O,?,.,.,.,15µM*,-6
COc1ccc(NC(=O)CSc2nc3c(c(=O)[nH]2)CCC3)cc1,-18%,.,9%,.,-3%,.
NC(=O)C1CCN(C2=C(NS(=O)(=O)c3ccc(Br)cc3)C(=O)c3ccccc3C2=O)CC1,23µM*,3,.,-19%,18µM*,41
Cc1cc(C(=O)CN2CCCC2)c(C)n1-c1ccc(Cl)cc1,?,7,2%,-4%,?,-14
Nc1c(Cl)cc(C2=NCCn3nc4cc([N+](=O)[O-])ccc4c32)cc1Cl,?,-13,9%,?,18µM*,-15
Cc1cc(C)n(CC(O)COc2ccc(Cl)cc2)n1 (stereo not given),4%,-10,.,-7%,-15%,-5
SMILES,TDP1 cell CPT,Giardia killer,TDP1 inh,ELG1 DNA repair,DT40 TDP1 no CPT,IL1B secr inh
O=C(Nc1ccc(N2CCCCCC2)cc1)c1cccc(S(=O)(=O)N2CCOCC2)c1,7.3µM*,-1,10%,0%,4.1µM*,-3
Cc1cc(C)cc(-n2c(C)cc(/C=N/NC(=O)c3ccncc3)c2C)c1,-6%,-8,8%,2%,-22%,2
COCOc1ccc(/C=C2/Oc3cc(OCOC)cc(OCOC)c3C2=O)c(OCOC)c1,13µM*,0,.,.,23µM*,-12
O=C(CN1CCN(c2nc(-c3ccc(Cl)cc3)cs2)CC1)NCc1ccco1,?,-22,0%,-4%,?,-8
CC(=O)[C@@]1(O)CC[C@H]2[C@@H]3C=C(Cl)C4=CC(=O)CC[C@]4(C)[C@H]3CC[C@@]21C,?,.,.,.,-27%,.
CC1CCN(CC(O)COc2ccc(-c3ccccc3)cc2)CC1 (stereo not given),?,26,.,-6%,18µM*,-29
COc1ccc(-c2noc(N3CCC(C(=O)NC(C)c4ccccc4)CC3)n2)cc1 (stereo not given),?,-22,.,13µM*,26µM*,-1
CCc1ccc(C(O)(CC)C(CN2CCOCC2)c2ccccc2)cc1 (stereo not given),?,-9,.,-21%,?,-20
c1ccc(N=C2SCCCS2)cc1,-10%,.,.,.,?,1
Cc1ccc(-n2c(N)c(C(=O)NCc3ccco3)sc2=S)cc1,?,-16,5%,2%,-29%,-58*
CCCc1ccc(C(O)c2ncc(-c3cccc(C)c3)[nH]2)cc1 (stereo not given),?,.,.,.,?,-16
O=C(C1CC1)N1CCc2cc(S(=O)(=O)NCc3ccccc3)ccc21,23µM*,16,1%,-4%,?,11
COC(=O)C(C)Oc1ccc(Cc2ncc(C(F)(F)F)cc2Cl)cc1 (stereo not given),5%,-5,.,15%,8%,21
Cc1ccc(C)c(N(C(=O)Cn2nnc(-c3cccs3)n2)C(C(=O)NC2CC2)c2ccc(C)o2)c1 (stereo not given),?,14,3%,-3%,11µM*,18
CC(C)Oc1cccc(C(=O)Nc2nnc([C@H]3C[C@H](O)[C@@H](CO)O3)s2)c1,-7%,.,.,.,-1%,5
CCCCc1ccc(NS(=O)(=O)c2ccc(N3CCCCS3(=O)=O)cc2)cc1,?,.,-1%,.,?,.
CC(=O)c1c(C)[nH]c(C(=O)COC(=O)C2(C)CC2(Cl)Cl)c1C (stereo not given),18µM*,29,2%,?,21µM*,0
COC(=O)[C@@H]1CCCN1Cc1nc(Cc2ccccc2F)no1,5%,15,6%,1%,4%,-2
